Reference: PubChem BioAssay AID1159580 (chemical genetic matrix, 2015)
“And” between values parts separate entries of the source, which are not always exact repeats. Equal values may be shown once. Hit rate of the full screen: of about 5,500 compounds, about 2,000 (36%) were called active. About 18% were inconclusive and are not listed. No stated cut-off is given here; in the data, active means normalized growth mostly below about 0.91 (no sharp cut-off); inconclusive means no clear call, values can overlap the other calls; inactive means mostly above about 0.92. This is one part of the list.

Experiment: chemical genetic growth profiling, strain panel (AID 1159580);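 further: tested at 20 µM; growth read once vehicle control cultures reached saturation at 30 °C; 1 = growth at the plate median or of vehicle wells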
Details: S. cerevisiae deletion strains, growth OD

Measured: normalized growth

CN(C)CCCN1c2ccccc2Sc2ccc(Cl)cc21
inactive: locus YAL040C, strain CLN3, stronger effect = lower value 0.992 | locus YBR229C, strain ROT2, stronger effect = lower value 1.01 | locus YCL029C, strain bik1, stronger effect = lower value 1.03 | locus YDL005C, strain med2, stronger effect = lower value 1.01 | locus YDL074C, strain BRE1, stronger effect = lower value 0.87 | locus YDL101C, strain DUN1, stronger effect = lower value 0.992 | locus YDL185W, strain tfp1, stronger effect = lower value 1.01 | locus YDL192W, strain arf1, stronger effect = lower value 1.01 | locus YDR101C, strain arx1, stronger effect = lower value 0.98 | locus YDR137W, strain rgp1, stronger effect = lower value 0.903 | locus YDR318W, strain mcm21, stronger effect = lower value 0.999 | locus YDR363W, strain ESC2, stronger effect = lower value 0.953 | locus YDR388W, stronger effect = lower value 0.98 | locus YDR502C, strain sam2, stronger effect = lower value 0.974 | locus YEL061C, strain CIN8, stronger effect = lower value 0.983 | locus YER002W, strain NOP16, stronger effect = lower value 0.972 | locus YER110C, stronger effect = lower value 1.04 | locus YER111C, strain swi4, stronger effect = lower value 0.977 | locus YER155C, strain BEM2 (second series), stronger effect = lower value 1.12 | locus YER155C, strain BEM2, stronger effect = lower value 1.02 | locus YER167W, strain BCK2, stronger effect = lower value 1.01 | locus YGL078C, strain dbp3, stronger effect = lower value 1.01 | locus YGL086W, strain mad1, stronger effect = lower value 0.936 | locus YGL240W, strain doc1, stronger effect = lower value 0.92 | locus YGL248W, strain PDE1, stronger effect = lower value 0.994 | locus YGR078C, strain PAC10, stronger effect = lower value 0.889 and 0.997 | locus YGR135W, strain pre9, stronger effect = lower value 0.913 | locus YGR252W, strain gcn5, stronger effect = lower value 0.78 | locus YHR030C, strain SLT2, stronger effect = lower value 0.948 and 0.983 | locus YHR079C, strain IRE1 (second series), stronger effect = lower value 1.01 | locus YHR079C, strain IRE1, stronger effect = lower value 0.984 | locus YHR094C, strain hxt1, stronger effect = lower value 1 | locus YHR129C, strain ARP1, stronger effect = lower value 1 | locus YHR200W, strain rpn10, stronger effect = lower value 1.01 | locus YIL066C, strain RNR3, stronger effect = lower value 0.936 | locus YIL073C, strain SPO22, stronger effect = lower value 0.979 | locus YIL125W, strain kgd1, stronger effect = lower value 1 | locus YIR030C, strain dcg1, stronger effect = lower value 1.02 | locus YJL134W, strain LCB3, stronger effect = lower value 0.998 | locus YJL168C, strain set2, stronger effect = lower value 1.01 | locus YJL187C, strain SWE1 (second series), stronger effect = lower value 0.949 | locus YJR043C, strain POL32, stronger effect = lower value 1.02 | locus YJR066W, strain TOR1, stronger effect = lower value 0.974 | locus YJR075W, strain HOC1, stronger effect = lower value 0.933 | locus YKL009W, strain mrt4, stronger effect = lower value 1.02 | locus YKL068W, stronger effect = lower value 1.01 | locus YKL085W, strain MDH1 (second series), stronger effect = lower value 0.975 | locus YKL085W, strain MDH1, stronger effect = lower value 0.975 | locus YKL190W, strain CNB1, stronger effect = lower value 0.949 | locus YKR001C, strain vps1, stronger effect = lower value 0.919 | locus YLR058C, strain SHM2, stronger effect = lower value 0.986 | locus YLR102C, strain apc9, stronger effect = lower value 1 | locus YLR113W, strain HOG1, stronger effect = lower value 0.982 | locus YLR268W, strain sec22, stronger effect = lower value 1.01 | locus YLR330W, strain CHS5, stronger effect = lower value 1 | locus YLR371W, strain rom2, stronger effect = lower value 1.01 | locus YML016C, strain PPZ1, stronger effect = lower value 1 | locus YML032C, strain rad52, stronger effect = lower value 0.964 | locus YML124C, strain tub3, stronger effect = lower value 1.01 | locus YMR078C, strain ctf18, stronger effect = lower value 1.01 | locus YMR223W, strain ubp8, stronger effect = lower value 0.958 | locus YMR263W, strain SAP30, stronger effect = lower value 0.955 | locus YMR307W, strain GAS1, stronger effect = lower value 1.02 | locus YNL067W, strain RPL9B, stronger effect = lower value 0.993 | locus YNL175C, strain NOP13, stronger effect = lower value 0.967 | locus YNL183C, strain NPR1, stronger effect = lower value 0.917 | locus YNL197C, strain WHI3, stronger effect = lower value 0.98 | locus YNL224C, strain SQS1, stronger effect = lower value 0.984 | locus YNL233W, strain BNI4, stronger effect = lower value 0.937 | locus YNL250W, strain rad50, stronger effect = lower value 1.02 | locus YNL271C, strain bni1, stronger effect = lower value 1.01 | locus YNL298W, strain CLA4, stronger effect = lower value 1.02 | locus YNL307C, strain MCK1, stronger effect = lower value 1.01 | locus YNL322C, strain KRE1 (second series), stronger effect = lower value 1.07 | locus YNL322C, strain KRE1, stronger effect = lower value 0.974 | locus YNR052C, strain pop2, stronger effect = lower value 0.94 | locus YOL006C, strain TOP1, stronger effect = lower value 0.733 | locus YOL012C, strain htz1 0.856 | locus YOL147C, strain pex11, stronger effect = lower value 1.02 | locus YOR061W, strain CKA2, stronger effect = lower value 0.948 | locus YOR069W, strain VPS5, stronger effect = lower value 1 | locus YOR083W, strain WHI5 (second series), stronger effect = lower value 0.935 | locus YOR136W, strain idh2, stronger effect = lower value 1.03 | locus YOR144C, strain elg1, stronger effect = lower value 1.01 | locus YOR184W, strain ser1, stronger effect = lower value 1.04 | locus YOR231W, strain MKK1, stronger effect = lower value 0.986 | locus YOR316C, strain cot1, stronger effect = lower value 1 | locus YPL241C, strain CIN2, stronger effect = lower value 0.988 and 0.985 | locus YPL256C, strain CLN2, stronger effect = lower value 0.97 | locus YPR119W, strain clb2, stronger effect = lower value 1.01 | locus YPR141C, strain kar3, stronger effect = lower value 1.02 | locus YPR163C, strain tif3, stronger effect = lower value 0.988 | locus YPR167C, strain met16, stronger effect = lower value 1.02 | strain wtn01, stronger effect = lower value 0.969
0.739 (active) and 0.979 (inactive): locus YJL095W, strain BCK1, stronger effect = lower value
active: locus YAL021C, strain ccr4, stronger effect = lower value 0.0773 | locus YAL026C, strain drs2, stronger effect = lower value 0.0621 | locus YAL030W, strain snc1, stronger effect = lower value 0.0722 | locus YBL061C, strain skt5, stronger effect = lower value 0.0759 | locus YBR009C, strain hhf1, stronger effect = lower value 0.0662 | locus YBR021W, strain FUR4, stronger effect = lower value 0.612 | locus YBR023C, strain chs3, stronger effect = lower value 0.0864 | locus YBR171W, strain sec66, stronger effect = lower value 0.351 | locus YBR231C, strain swc5, stronger effect = lower value 0.0709 | locus YBR279W, strain paf1, stronger effect = lower value 0.165 | locus YCL011C, strain gbp2, stronger effect = lower value 0.068 | locus YCL016C, strain dcc1, stronger effect = lower value 0.165 | locus YCL069W, strain vba3, stronger effect = lower value 0.131 | locus YCR088W, strain abp1, stronger effect = lower value 0.0794 | locus YDL035C, strain GPR1, stronger effect = lower value 0.853 | locus YDL040C, strain nat1, stronger effect = lower value 0.14 | locus YDR001C, strain nth1, stronger effect = lower value 0.119 | locus YDR069C, strain doa4, stronger effect = lower value 0.0779 | locus YDR159W, strain sac3, stronger effect = lower value 0.274 | locus YDR162C, strain NBP2, stronger effect = lower value 0.599 | locus YDR195W, strain ref2 0.155 | locus YDR297W, strain sur2, stronger effect = lower value 0.0894 | locus YDR334W, strain swr1, stronger effect = lower value 0.0746 | locus YDR335W, strain msn5, stronger effect = lower value 0.158 | locus YDR392W, strain spt3, stronger effect = lower value 0.351 | locus YEL003W, strain gim4, stronger effect = lower value 0.0681 | locus YEL037C, strain rad23, stronger effect = lower value 0.0964 | locus YEL061C, strain CIN8 (second series), stronger effect = lower value 0.4 | locus YER015W, strain faa2, stronger effect = lower value 0.111 | locus YER016W, strain bim1, stronger effect = lower value 0.102 | locus YFR010W, strain ubp6, stronger effect = lower value 0.111 | locus YGL167C, strain pmr1, stronger effect = lower value 0.562 | locus YGL173C, strain kem1, stronger effect = lower value 0.501 | locus YGL227W, strain vid30, stronger effect = lower value 0.103 | locus YGL253W, strain hxk2, stronger effect = lower value 0.0994 | locus YHR013C, strain ard1, stronger effect = lower value 0.513 | locus YHR027C, strain rpn1, stronger effect = lower value 0.082 | locus YHR142W, strain chs7, stronger effect = lower value 0.116 | locus YJL092W, strain hpr5, stronger effect = lower value 0.0961 | locus YJL095W, strain BCK1 (second series), stronger effect = lower value 0.0651 | locus YJL115W, strain asf1, stronger effect = lower value 0.183 | locus YJL129C, strain trk1, stronger effect = lower value 0.159 | locus YJL154C, strain vps35, stronger effect = lower value 0.0684 | locus YJL164C, strain tpk1, stronger effect = lower value 0.0728 | locus YJL166W, strain qcr8, stronger effect = lower value 0.0785 | locus YKL160W, strain elf1, stronger effect = lower value 0.229 | locus YKR026C, strain gcn3, stronger effect = lower value 0.151 | locus YKR091W, strain srl3, stronger effect = lower value 0.0828 | locus YLL001W, strain dnm1, stronger effect = lower value 0.11 | locus YLL026W, stronger effect = lower value 0.0697 | locus YLL041C, strain sdh2, stronger effect = lower value 0.0922 | locus YLR027C, strain aat2, stronger effect = lower value 0.0702 | locus YLR039C, strain RIC1, stronger effect = lower value 1.67 [resistant] | locus YLR221C, strain rsa3, stronger effect = lower value 0.11 | locus YLR258W, strain gsy2, stronger effect = lower value 0.0787 | locus YLR262C, strain YPT6 (second series), stronger effect = lower value 0.165 | locus YLR262C, strain YPT6, stronger effect = lower value 1.54 [resistant] | locus YLR320W, strain mms22, stronger effect = lower value 0.181 | locus YLR342W, strain FKS1 (second series), stronger effect = lower value 0.746 | locus YLR342W, strain FKS1, stronger effect = lower value 0.0779 | locus YLR357W, strain rsc2, stronger effect = lower value 0.18 | locus YLR370C, strain arc18, stronger effect = lower value 0.067 | locus YLR384C, strain iki3, stronger effect = lower value 0.102 | locus YLR418C, strain cdc73, stronger effect = lower value 0.804 | locus YML120C, strain ndi1, stronger effect = lower value 0.082 | locus YMR058W, strain fet3, stronger effect = lower value 0.0939 | locus YMR125W, strain sto1, stronger effect = lower value 0.0861 | locus YMR129W, stronger effect = lower value 0.0771 | locus YMR205C, strain PFK2, stronger effect = lower value 0.719 | locus YMR231W, strain pep5, stronger effect = lower value 0.0725 | locus YNL071W, strain lat1, stronger effect = lower value 0.218 | locus YNL153C, strain GIM3, stronger effect = lower value 0.86 and 0.732 | locus YNL209W, strain ssb2, stronger effect = lower value 0.101 | locus YNL248C, strain rpa49, stronger effect = lower value 0.461 | locus YNR049C, strain mso1, stronger effect = lower value 0.0933 | locus YOR001W, strain rrp6, stronger effect = lower value 0.143 | locus YOR070C, strain gyp1, stronger effect = lower value 0.0696 | locus YOR080W, strain dia2, stronger effect = lower value 0.18 | locus YOR083W, strain WHI5, stronger effect = lower value 0.0877 | locus YOR106W, strain vam3, stronger effect = lower value 0.0702 | locus YOR265W, strain rbl2, stronger effect = lower value 0.0766 | locus YOR270C, strain vph1, stronger effect = lower value 0.331 | locus YOR290C, strain snf2, stronger effect = lower value 0.122 | locus YPL051W, strain arl3, stronger effect = lower value 0.229 | locus YPL078C, strain atp4, stronger effect = lower value 0.586 | locus YPL106C, strain sse1, stronger effect = lower value 0.109 | locus YPL240C, strain hsp82, stronger effect = lower value 0.0839
